PubChem BioAssay (NCATS)
Inconclusive results are not listed. The source made the active and inactive calls. The call rests on the fitted dose curve; in most records, active means well fitted cell-killing curve with a large enough effect; inconclusive means small, poorly fitted or top-dose-only effect; inactive means no such curve, though single readings can be large or run the other way.

Assay: qHTS of pediatric cancer cell lines to identify multiple opportunities for drug repurposing: Primary screen for OHS-50 cells (AID 1347103); further: nearly all actives have a fitted effect of over 40% in size;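 on activity change, negative = cytotoxic: plate controls were DMSO neutral control for no effect and bortezomib positive control for full effect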
Conditions: OHS-50 osteosarcoma viability, CellTiter-Glo luminescence, 48 h; series mostly up to 57.3 µM; activity change, negative = cytotoxic: at the top concentration
Method in brief: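 Cells (500-1,000/well) rested 5 h, then received compounds for 48 h; metabolically active cells were measured by CellTiter-Glo luminescence. Final concentrations spanned up to 46 µM (MIPE, 11-point) or 0.59 nM-46 µM (NPC, 8-point) in primary screens, 11-point in follow-ups.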
Potency means the concentration at half of the fitted maximal effect.

Structure (SMILES)	activity change, negative = cytotoxic	Potency
O=C(O)c1ccc(S(=O)(=O)N(Cl)Cl)cc1	14.7% (inactive)	–
CC(C)(C)NC[C@H](O)COc1cccc2c1CCCC2=O	-18.2% (inactive)	–
COc1cc(C(=S)N2CCOCC2)ccc1O	-5.11% (inactive)	–
CCN1/C(=C/C=C/c2sc3ccccc3[n+]2CC)Sc2ccccc21	–	0.601 µM (active)
O=C1C(CCS(=O)c2ccccc2)C(=O)N(c2ccccc2)N1c1ccccc1 (stereo unspecified)	6.73% (inactive)	–
O[C@@H](c1cc(C(F)(F)F)nc2c(C(F)(F)F)cccc12)[C@H]1CCCCN1	–	21.9 µM (active)
CC[N+](C)(CC)CCOC(=O)C(O)(c1ccccc1)C1CCCCC1 (stereo unspecified)	3.88% (inactive)	–
C/C=C/C=N/NC(=O)c1ccncc1	10% (inactive)	–
CCCCCCCCCCCCCCC[C@H](O)[C@@H](N)CO	6.86% (inactive)	–
COc1cc(NS(=O)(=O)c2ccc(N)cc2)ncn1	12.1% (inactive)	–
O=C(Nc1cccc(C2=NCCN2)c1)Nc1cccc(C2=NCCN2)c1	56.1% [at 19.7 µM] (inactive)	–
Nc1nc(N)c(-c2ccccc2)s1	-1.94% (inactive)	–
CCCCCCCCCCCCCC[N+](C)(C)Cc1ccccc1	–	4.37 µM (active)
Cc1cccc(C)c1NC(=O)c1ccccc1C(=O)O	13.6% (inactive)	–
COc1ccccc1N1CCN(CCCCNC(=O)c2ccc(-c3ccc(C(C)=O)cc3)cc2)CC1	-20.4% (inactive)	–
O=C(O)CCc1nc2ccccc2[nH]1	-3.25% (inactive)	–
Oc1ccc(Cl)cc1Cc1cc(Cl)ccc1O	–	9.78 µM (active)
NCCNc1cccc2ccccc12	-26.7% (inactive)	–
CCCN(CCC)S(=O)(=O)c1ccc(C(=O)O)cc1	8.35% (inactive)	–
NC(=S)N/N=C/c1cccnc1	12.1% (inactive)	–
O=[N+]([O-])c1ccc(/C=N\O)o1	116% (inactive)	–
